# Reference: PubChem BioAssay AID720540 (National Center for Advancing Translational Sciences (NCATS), 2013)
# Screen size: about 1,300 compounds; about 460 (35%) were called active. Another 39% or so got no clear call; they are omitted. The call rests on the fitted dose curve; in most records, active means well fitted inhibition curve with a large enough effect; inconclusive means small, poorly fitted or top-dose-only effect; inactive means flat fitted curve, though single readings scatter. The list shows a part of the results.
# Target: Protein phosphatase EYA2 (Homo sapiens) (UniProt O00167)
# Sequence (O00167 whole entry, looked up): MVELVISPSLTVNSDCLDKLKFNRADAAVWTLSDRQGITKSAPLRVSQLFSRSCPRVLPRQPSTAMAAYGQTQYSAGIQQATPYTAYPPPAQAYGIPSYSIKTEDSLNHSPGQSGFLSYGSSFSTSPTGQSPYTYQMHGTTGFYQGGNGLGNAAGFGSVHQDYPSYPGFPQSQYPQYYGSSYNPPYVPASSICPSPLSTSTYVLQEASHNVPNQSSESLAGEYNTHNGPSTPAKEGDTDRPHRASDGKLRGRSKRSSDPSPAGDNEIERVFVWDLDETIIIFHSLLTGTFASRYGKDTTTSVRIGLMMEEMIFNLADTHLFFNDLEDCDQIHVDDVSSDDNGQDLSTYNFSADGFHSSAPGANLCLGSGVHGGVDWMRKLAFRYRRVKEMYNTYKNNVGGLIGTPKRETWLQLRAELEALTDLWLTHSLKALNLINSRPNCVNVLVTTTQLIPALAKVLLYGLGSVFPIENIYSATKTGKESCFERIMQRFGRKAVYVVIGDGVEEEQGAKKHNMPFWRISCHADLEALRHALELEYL
# Test: qHTS for Inhibitors of the Phosphatase Activity of Eya2: Confirmatory Assay for Cherry-picked Compounds; further: nearly all actives have a fitted effect of over 65% in size
# Conditions: purified EYA2 phosphatase activity, qHTS confirmation; series mostly up to 46.1 µM
# Procedure, shortened: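 Eya2 (0.2 uM working solution) preincubated 10 min at room temperature with compound in pH 7.5 HEPES buffer with MgCl2, BSA, DTT. OMFP added (50 uM working solution), 10 min more; fluorescence 485/525 nm, normalized to EGTA and DMSO.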
# Potency means the concentration at half of the fitted maximal effect.
row,SMILES,Potency
1,O=C(COc1ccccc1/C=C1/NC(=O)NC1=O)Nc1ccccc1,inactive
2,COc1ccc(S(=O)(=O)N2CCN(C(=O)c3cc4c(s3)CCC4)CC2)cc1,inactive
3,COc1cc(OC)c(OC)cc1/C=C/c1nccc2ccccc12,7.57 µM (active)
4,C=C(CC[C@]12OC(C(=O)O)C(O)(C(=O)O)C(C(=O)O)(O1)C(OC(=O)/C=C/[C@@H](C)C[C@@H](C)CC)C2O)[C@@H](OC(C)=O)[C@H](C)Cc1ccccc1 (some centres undefined),19 µM (active)
5,CCn1cc(C(=O)N[C@@H](C)C(=O)NCCCn2ccnc2)c(=O)c2cc3c(cc21)OCO3,inactive
6,COc1ccc(-c2nnc(NC(=O)c3ccc(S(=O)(=O)N(C)CC4CCCO4)cc3)o2)c(OC)c1 (centres undefined),21.3 µM (active)
7,O=C(Cn1c(C(=O)N2CCc3ccccc3C2)cc2sccc21)c1ccccc1,inactive
8,CCOC(=O)NNc1nncc2ccccc12,inactive
9,Cc1cc(Nc2ccccc2C(=O)O)n(-c2cccc(Cl)c2)n1,6.75 µM (active)
10,CN1C(=O)NC(c2ccccc2)(C(F)(F)F)S/C1=C(/C#N)c1nnc(N2CCOCC2)n1-c1ccccc1 (centres undefined),inactive
11,S=c1[nH]nc(-c2ccccn2)n1/N=C/c1ccc(Br)s1,16.9 µM (active)
12,O=C1/C(=C\c2cccc([N+](=O)[O-])c2O)SC(=S)N1Cc1ccccc1,6.75 µM (active)
13,O=C(Nc1ccccc1)C(Cl)C(=O)c1ccccc1 (centres undefined),inactive
14,O=S(=O)(Nc1nccs1)c1ccc(NCc2cc(Br)cc(Br)c2O)cc1,1.07 µM (active)
15,COc1ccc2c(c1)-c1c(ssc1=S)C(C)(C)N2S(=O)(=O)c1ccc(C)cc1,16.9 µM (active)
16,Cc1ccc(O)c(C(=O)c2cnc3c(c2)c(-c2ccc(F)cc2)c(C#N)c(=O)n3C)c1,inactive
17,CCC(=O)N1c2ccc(S(=O)(=O)N3CCN(c4ccc([N+](=O)[O-])cc4)CC3)cc2CC1C (centres undefined),inactive
18,Cc1c(CCC(=O)O)c(=O)oc2c(C)c(OCc3cc4c(cc3Cl)OCO4)ccc12,9.53 µM (active)
19,Cc1c(NC(=O)c2ccco2)cccc1C(=O)NN1C(=O)c2ccccc2C1=O,inactive
20,COc1cc(CNC(=O)Nc2nc(C(N)c3ccccc3)cs2)cc(OC)c1OC (centres undefined),19 µM (active)
21,COc1ccccc1-c1noc2c1C(=O)N(Cc1cn(-c3ccc(Cl)cc3)nn1)CC2,inactive
22,CC(=O)Oc1ccc(N2C(=O)c3cccc4c([N+](=O)[O-])ccc(c34)C2=O)cc1,inactive
23,COc1ccc(CCn2c(=N)c(C(=O)NCc3ccco3)cc3c(=O)n4ccccc4nc32)cc1OC,15.1 µM (active)
24,Oc1c(C(Nc2nc3ccccc3s2)c2ccco2)ccc2cccnc12 (centres undefined),9.53 µM (active)
25,CN1/C(=C\C=C2/SC(=S)NC2=O)C(C)(C)c2ccccc21,15.1 µM (active)
26,Cc1cc(/C=C2\C=Cc3ccccc32)ccc1N(C)C,7.57 µM (active)
27,O=c1c2ccccc2nnn1CSc1nnc(C2COc3ccccc3O2)n1-c1ccccc1 (centres undefined),inactive
28,CCNc1ccc2noc3c2c1C(=O)c1ccccc1-3,6.75 µM (active)
29,COc1ccc(Nc2nc(N)nc(CSC(=S)N3CCCCC3)n2)cc1,inactive
